# TIM10 inh – TIM10 yeast growth inhibition. actives 1.4% (n = 330,000). S. cerevisiae TIM10 strain growth, BacTiter-Glo luminescence, 24 h. inhibition, % at 10 µM. AID 463195;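 active = inhibition of 40% or more at the single tested concentration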;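 note: wild-type TIM10 isogenic control strain grown at permissive 25 °C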
# PfHsp90 yeast 2 – inhibits growth of yeast expressing Plasmodium falciparum Hsp90; S. cerevisiae expressing PfHsp90, BacTiter-Glo ATP, 48 h; yeast lacking PDR1 and PDR3 efflux regulators; inhibition, % at 9.4 µM; actives 0.32% (n = 310,000);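 active = every replicate shows inhibition above about 80%, whatever the replicate mean, limit read from the data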;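 note: 0% = DMSO neutral controls and 100% = 20 µM radicicol positive controls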
# Mot1-301 SUMO – SUMOylation pathway inhibition by Mot1-301 growth rescue; S. cerevisiae Mot1-301 growth rescue, ATP luminescence, 38.5C; percent above DMSO median, 100 means doubled; growth rescue, % at 18.8 µM; actives 1% (n = 320,000);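 active = every valid replicate shows activation above 250% relative to neutral control wells; inactive = the rest, any valid replicate at or below 250%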;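 note: OY570 slx delta 5 strain wells were the positive control but not used for scaling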
# tim10-1 inh – inhibits growth of tim10-1 mutant yeast; inhibition, % at 20 µM; AID 463190; actives 2.2% (n = 330,000); S. cerevisiae tim10-1 ts strain growth, BacTiter-Glo, 24 h;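 active = inhibition of at least 40%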;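 note: mutant grown at 25 °C; 0% = DMSO wells with yeast and 100% = wells holding no yeast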
# tim23-1 inh – growth inhibitors of tim23-1 mutant yeast; S. cerevisiae tim23-1 growth, BacTiter-Glo luminescence, 24 h; AID 463212; inhibition, % at 20 µM; actives 1.3% (n = 330,000);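 active = growth inhibition of the mutant yeast at or above 50%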;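 note: temperature-sensitive mutant grown at 25 °C; plate controls were DMSO-treated mutant yeast for no effect and medium wells lacking yeast for full effect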
# tim23-1 confirm – confirmation of tim23-1 mutant yeast growth inhibitors | AID 463218 | actives 83% (n = 4,400) | shares compounds with tim23-1 inh | inhibition, % at 20 µM | S. cerevisiae tim23-1 growth, BacTiter-Glo luminescence, 24 h;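 active = inhibition above about 39% in either of two replicate wells at 20 µM, limit read from the data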;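 note: temperature-sensitive tim23-1 mutant grown at 25 °C; 0% = DMSO wells with yeast and 100% = medium wells without yeast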
# The depositor's hits bear a star; . = no result shown. A selection: hits, their analogues and other compounds. The true share with any hit is near 4.4%.
SMILES,TIM10 inh,PfHsp90 yeast 2,Mot1-301 SUMO,tim10-1 inh,tim23-1 inh,tim23-1 confirm
O=C(O)CC1(CC(=O)N2CCC(C(=O)O)CC2)CCCC1,7,0,-2,-11,0,.
Cc1cc(=O)n2nc(N3CCCC3C(=O)Nc3ccc(C(C)C)cc3)sc2n1 (stereo unspecified),4,-54,1,6,2,.
O=S(=O)(c1ccc(Br)cc1)N1CCC2(CC1)OCCO2,7,10,84,6,11,.
ClC(Cl)(Cl)c1nc2ccccc2n2nncc12,19,-22,12,32,54*,37
CN(CCC1CCOCC1)C(=O)CC1C(=O)NCCN1Cc1c(F)cccc1Cl (stereo unspecified),3,1,3,-3,1,.
O=C(CCCl)Nc1nc2c(s1)CCc1ccccc1-2,36,-13,0,37,70*,74*
CC[C@@H]1CCCCc2ccccc2[C@H](C(=O)C[C@@H](O)CC(C)=O)OC1=O,5,1,11,-4,9,.
Nc1c(N(Cc2ccco2)C(=O)c2ccc(Cl)cc2)c(=O)[nH]c(=O)n1Cc1ccccc1,16,.,-12,0,60*,66*
Cc1ccc(CNc2ccc(CNc3ncn[nH]3)cc2)cc1,-2,-12,78,12,17,.
CCc1nnc(NC(=O)C2CCCN(c3nc4ccccc4s3)C2)s1 (stereo unspecified),25,12,-1,7,16,.
O=C(N=C1SC2CS(=O)(=O)CC2N1c1ccc(F)cc1)C1CC1 (stereo unspecified),-3,17,-4,18,12,.
O=C(CC1C[C@H](C(=O)N2CCOCC2)[C@@]2(CCC3CCCC3)c3[nH]c4ccccc4c3CCN2C1=O)NCC12CC3CC(CC(C3)C1)C2 (stereo partly specified),14,-29,9,9,19,.
CC(=C/c1ccccc1)/C=N/NC(=O)c1cccs1,35,.,29,-1,64*,55*
CN1CCN(C(CNC(=O)C(=O)NC2CCCC2)c2ccc(F)cc2)CC1 (stereo unspecified),-8,5,-20,-16,-10,.
N/C(=N\OC(=O)c1ccc([N+](=O)[O-])cc1)c1ccc(Br)cc1,10,-18,-7,9,32,.
NC(=S)N/N=C/c1ccc(-c2ccc(Cl)c(Cl)c2)o1,27,-149,3,39,58*,60*
Cc1cccc(NC(=O)CNC(=O)c2ccc(-n3cncn3)c([N+](=O)[O-])c2)c1C,0,0,-11,6,12,.
O=C(Nc1cc(-c2ccccc2)[nH]n1)c1ccccc1F,13,.,27,-15,51*,41*
O=C1Nc2ccccc2/C1=C/c1ccccc1Cl,32,15,-8,36,53*,46*
O=C(c1ccccc1)N1C(=O)C(c2ccccc2)Oc2ccccc21 (stereo unspecified),33,-98,15,39,80*,57*
Cc1cc(Nc2ccccc2)nc2cc(O)ccc12,-63,-11,-16,-25,65*,9
CC1(C)Cc2ccccc2-c2nc(NN)[nH]c(=O)c21,2,1,0,36,51*,36
O=C(OCC(=O)N1CCN(C(=O)COC(=O)c2ccc(O)cc2O)CC1)c1ccc(O)cc1O,2,.,0,-4,-9,.
Cc1ccc(/C=N/NC(=O)c2csc3c2CCCC3)cc1,22,.,3,35,63*,59*
O=S1(=O)CCC(N=Cc2cc(Br)ccc2O)C1 (stereo unspecified),30,2,77,31,56*,43*
SMILES,TIM10 inh,PfHsp90 yeast 2,Mot1-301 SUMO,tim10-1 inh,tim23-1 inh,tim23-1 confirm
O=C(O)CN1CCN(Cc2ccc(F)cc2)C1=O,0,8,-7,-2,5,.
O=C(NN1CCOCC1)c1cccc(Cl)c1,-1,26,45,-7,-15,.
CC12CCC(c3c(C(=O)Nc4nccs4)nn(-c4ccccc4)c31)C2(C)C (stereo unspecified),34,-27,6,22,59*,57*
Cc1nc(SCc2nc3ccc(C(F)(F)F)cc3[nH]2)c2oc3ccccc3c2n1,7,-2,-17,33,57*,49*
Cc1cccc(/C=N/NC(=O)c2ccccc2OCc2cccc(Br)c2)n1,0,12,-4,25,51*,55*
Cc1ccc(/C=N/NC(=S)NCCc2ccccc2)s1,10,-1,-5,-60,-3,.
Cc1ccn2cc(C(=O)Nc3ccccc3N3CCOCC3)nc2c1,33,.,8,20,56*,41*
Oc1c(Cl)cc(Cl)cc1C=Nc1ccccc1N1CCCC1,14,.,2,18,57*,54*
O=[N+]([O-])c1ccc(S(=O)(=O)N2CCC3(CC2)OCCN3S(=O)(=O)c2cccs2)cc1,4,.,-6,28,37,.

# Bioassay records from PubChem.
